In PubChem BioAssay (Tox21):
Records with an inconclusive call do not appear. Active and inactive are the calls of the source. Unless noted, calls follow the shape of the dose curve; as a rule, active = well fitted curve in the direction sought with a large enough effect in the repeat runs; inconclusive = weak or mixed curves; inactive = no such curve, though single readings can be large; an effect the other way counts as inactive or inconclusive.

Key:
[1] = qHTS assay to identify small molecule antagonists of the estrogen receptor alpha (ER-alpha) signaling pathway using the BG1 cell line in the presence of 0.1 nM 17-beta-estradiol - cell viability counter screen (AID 1259241); also: nearly all actives have a fitted effect of over 40% in size
Procedure, shortened: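 Cytotoxicity counter-screen: live-cell protease activity measured by fluorescence (30 min reagent step) in the same wells. Cells were VM7Luc4E2 with endogenous ER-alpha and ERE-driven luciferase, treated 22 hr at 37C alongside 0.1 nM 17beta-estradiol final.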

[2] = qHTS assay to identify small molecule antagonists of the androgen receptor (AR) signaling pathway using the MDA cell line in the presence of 0.5 nM R1881 - cell viability counter screen (AID 1259242); also: nearly all actives have a fitted effect of over 45% in size
Procedure, shortened: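 Live-cell protease fluorescence, CellTiter-Fluor, 30 min at 37C. Cells: MDA-kb2, 3,000/well, preincubated 5 hr. Compounds plus 0.5 nM R1881 final, 16 hr, 37C, 0% CO2.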

[3] = biological target: Androgen receptor (Homo sapiens) (UniProt P10275); experiment: qHTS assay to identify small molecule antagonists of the androgen receptor (AR) signaling pathway using the MDA cell line in the presence of 0.5 nM R1881 (AID 1259243); also: nearly all actives have a fitted effect of over 50% in size
Procedure, shortened: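 MDA-kb2, MMTV-luc (AR/GR elements); 3,000 cells/well; cpd + 0.5 nM R1881 final; 16 hr 37C, 0% CO2; ONE-Glo 30 min RT; luminescence.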

[4] = qHTS assay to identify small molecule HDAC inhibitors (AID 1259364);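 also: wild-type HCT-116 cells with endogenous class I/II HDAC activity; top concentration of the series differs between compounds; nearly all actives have a fitted effect of over 45% in size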
Procedure, shortened: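 HCT-116 (wild type), 1,500 cells/well, overnight; compound 2 hr 37C 5% CO2; HDAC-Glo I/II reagent 30 min RT; luminescence readout.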

[5] = qHTS assay to identify small molecule HDAC inhibitors - cell viability counter screen (AID 1259365); also: series mostly up to about 92 µM; nearly all actives have a fitted effect of over 50% in size
Procedure, shortened: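 CellTiter-Glo luminescence (30 min, room temperature) reported viability after a 2 h compound exposure at 37 C. Cells: wild-type HCT-116, 1,500 per well, seeded the night before.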

[6] = qHTS assay to identify small molecule agonists of the sonic hedgehog signaling (Shh) pathway - cell viability counter screen (AID 1259366); also: nearly all actives have a fitted effect of over 50% in size
Procedure, shortened: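 Cytotoxicity counter screen: CellTiter-Fluor reagent added after 23 h compound exposure, then 1 h at 37C and fluorescence read. Cells were 3T3 Gli1-Luc, seeded 2,000 per well and dosed 4 h post-plating.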

[7] = qHTS assay to identify small molecule antagonists of the sonic hedgehog signaling (Shh) pathway - cell viability counter screen (AID 1259367); also: nearly all actives have a fitted effect of over 55% in size
Procedure, shortened: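 Fluorescence read-out (CellTiter-Fluor, 1 hr at 37C) taken after 23 hr compound treatment of 3T3 Gli1-Luc cells stimulated with conditioned medium. Cells were seeded at 2,000 per well and pre-incubated 4 hr.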

[8] = qHTS assay to identify small molecule agonists of the sonic hedgehog signaling (Shh) pathway (AID 1259368; calls by dose curve;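 also: NIH/3T3-derived 3T3Gli1-Luc cells carrying a stable Gli1-driven firefly luciferase reporter; series mostly up to about 92 µM; nearly all actives have a fitted effect of over 15% in size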)
Procedure, shortened: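 Read-out: firefly luciferase luminescence from a Gli1 response element reporter stably integrated in NIH/3T3-derived 3T3Gli1-Luc cells, measured 30 min at room temperature after reagent addition. Compound exposure lasted 24 hr at 37 C, 5% CO2.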

[9] = qHTS assay to identify small molecule antagonists of the sonic hedgehog signaling (Shh) pathway (AID 1259369; calls by dose curve; also: nearly all actives have a fitted effect of over 45% in size)
Procedure, shortened: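 Luminescence readout: firefly Luc under Gli1 response element in 3T3Gli1-Luc cells (NIH/3T3 clone). Antagonist mode, stimulation by conditioned medium; compound exposure 24hr at 37 C, 5% CO2.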

[10] = qHTS assay to identify small molecule agonists of the androgen receptor (AR) signaling pathway in the presence of an antagonist - cell viability counter screen (AID 1259379);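 also: MDA-kb2 human breast cancer cells carrying an MMTV luciferase reporter; series mostly up to about 92 µM; nearly all actives have a fitted effect of over 25% in size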
Procedure, shortened: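 Viability counter screen: CellTiter-Fluor fluorescence, measured in the same wells as the luciferase read-out. MDA-kb2 cells, 3,000/well, with nilutamide at 3.0uM final and compounds at 15 concentrations, 16 hr at 37C, 0% CO2.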

[11] = qHTS assay to identify small molecule agonists of the estrogen receptor beta (ER-beta) signaling pathway - cell viability counter screen (AID 1259380); also: nearly all actives have a fitted effect of over 30% in size
Procedure, shortened: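 Luminescence read-out (CellTiter-Glo, 30 min, room temp) taken in the same wells as the beta-lactamase reporter assay; ER-beta-UAS-bla HEK293T cells exposed to DMSO-dissolved compounds for 16 hr at 37C in 2% charcoal-stripped FBS medium.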

[12] = biological target: Androgen receptor (Homo sapiens) (UniProt P10275); experiment: qHTS assay to identify small molecule agonists of the androgen receptor (AR) signaling pathway in the presence of an antagonist (AID 1259381; calls by dose curve; also: nearly all actives have a fitted effect of over 15% in size)
Procedure, shortened: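 Luciferase read-out (ONE-Glo, 30min room temperature) in MDA-kb2 MMTV-reporter cells; agonist mode run in presence of AR antagonist nilutamide, 3.0uM final. Compounds tested as 15-point series, 16hr exposure at 37C, 0% CO2.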

[13] = qHTS assay to identify small molecule antagonists of the estrogen receptor beta (ER-beta) signaling pathway - cell viability counter screen (AID 1259382); also: series mostly up to about 92 µM; nearly all actives have a fitted effect of over 55% in size
Procedure, shortened: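 Luminescent ATP read-out (CellTiter-Glo, 30 min, RT) taken in the same wells as the bla reporter assay. HEK293T ER-beta-UAS-bla cells in 2% charcoal-stripped FBS were exposed to compounds with 1nM E2 for 16 hr at 37C.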

[14] = qHTS assay to identify small molecule phospholipidosis (PLD) inducers (AID 1259344; active = well fitted curve in the direction sought with a large enough effect; an effect the other way counts as inactive or inconclusive)
Procedure, shortened: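 Read-out is LipidTOX Red fluorescence (ex 595/em 615) imaged in HepG2 cells after 24 h compound exposure at 37 C, with Hoechst nuclear counterstain (ex 352/em 461) allowing per-cell normalisation.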

[15] = qHTS assay to identify small molecule agonists or antagonists of the thyroid stimulating hormone receptor (TSHR) signaling pathway - wild type cell line counter screen (AID 1259384; calls by dose curve)
Procedure, shortened: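 Wild-type Hek293 cells, 800/well, 18 h at 37C, then compound with Ro20-1724 for 30 min RT. cAMP by HTRF (cAMP-d2/anti-cAMP cryptate), 1 h RT, fluorescence read. 15 concentrations, triplicates.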

[16] = biological target: Thyrotropin receptor (Homo sapiens) (UniProt P16473); experiment: qHTS assay to identify small molecule antagonists of the thyroid stimulating hormone receptor (TSHR) signaling pathway (AID 1259385; calls by dose curve; also: nearly all actives have a fitted effect of over 20% in size)
Procedure, shortened: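 TSHR-HEK293 cells (800/well) plated 18 h, then compounds with Ro20-1724 and TSH at 1.5 ng/mL final, 30 min at room temperature. cAMP quantified by HTRF (cAMP-d2/anti-cAMP-cryptate, 1 h); 15 concentrations in triplicate.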

[17] = biological target: Estrogen receptor beta (Homo sapiens) (UniProt Q92731); experiment: qHTS assay to identify small molecule agonists of the estrogen receptor beta (ER-beta) signaling pathway (AID 1259377; active = well fitted activation curve with a large enough effect in the signal ratio in the repeat runs, not every such curve was filed as active; the % refers to the signal ratio)
Procedure, shortened: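 Ratiometric beta-lactamase FRET read-out came after 2 h substrate loading at room temperature. It followed 16 h compound treatment at 37C of GripTite HEK293T cells carrying a UAS-bla reporter, plated in 2% charcoal-stripped FBS medium.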

[18] = biological target: Estrogen receptor beta (Homo sapiens) (UniProt Q92731); experiment: qHTS assay to identify small molecule antagonists of the estrogen receptor beta (ER-beta) signaling pathway (AID 1259378; active = well fitted inhibition curve with a large enough effect in the signal ratio in the repeat runs, not every such curve was filed as active; the % refers to the signal ratio)
Procedure, shortened: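 ER-beta-UAS-bla HEK293T cells in 2% charcoal-stripped FBS medium treated with compound plus 1nM final 17-beta-estradiol for 16 hr at 37C. Beta-lactamase reporter read by FRET substrate fluorescence after 2 hours at room temperature.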

[19] = biological target: Estrogen receptor (Homo sapiens) (UniProt P03372); experiment: qHTS assay to identify small molecule agonists of the estrogen receptor alpha (ER-alpha) signaling pathway in the presence of an antagonist (AID 1259383; calls by dose curve; also: top concentration of the series differs between compounds; nearly all actives have a fitted effect of over 15% in size)
Procedure, shortened: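 Luciferase luminescence (ONE-Glo, 30min at room temperature) measured in VM7Luc4E2 cells after 22hr compound exposure at 15 concentrations, with 10.0nM ICI-182,780 final present; cells express endogenous ER-alpha and carry four EREs upstream of luciferase.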

[20] = biological target: Estrogen receptor (Homo sapiens) (UniProt P03372); experiment: qHTS assay to identify small molecule antagonists of the estrogen receptor alpha (ER-alpha) signaling pathway using the BG1 cell line in the presence of 0.1 nM 17-beta-estradiol (AID 1259244); also: nearly all actives have a fitted effect of over 50% in size
Procedure, shortened: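 Luminescence after ONE-Glo (30 min, room temperature) measured ERE-luciferase activity in VM7Luc4E2 cells treated 22 h with compound and 0.1 nM final 17beta-estradiol as stimulator.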

Measured: Potency

Chain of Androgen receptor (Homo sapiens) (P10275 whole entry, looked up): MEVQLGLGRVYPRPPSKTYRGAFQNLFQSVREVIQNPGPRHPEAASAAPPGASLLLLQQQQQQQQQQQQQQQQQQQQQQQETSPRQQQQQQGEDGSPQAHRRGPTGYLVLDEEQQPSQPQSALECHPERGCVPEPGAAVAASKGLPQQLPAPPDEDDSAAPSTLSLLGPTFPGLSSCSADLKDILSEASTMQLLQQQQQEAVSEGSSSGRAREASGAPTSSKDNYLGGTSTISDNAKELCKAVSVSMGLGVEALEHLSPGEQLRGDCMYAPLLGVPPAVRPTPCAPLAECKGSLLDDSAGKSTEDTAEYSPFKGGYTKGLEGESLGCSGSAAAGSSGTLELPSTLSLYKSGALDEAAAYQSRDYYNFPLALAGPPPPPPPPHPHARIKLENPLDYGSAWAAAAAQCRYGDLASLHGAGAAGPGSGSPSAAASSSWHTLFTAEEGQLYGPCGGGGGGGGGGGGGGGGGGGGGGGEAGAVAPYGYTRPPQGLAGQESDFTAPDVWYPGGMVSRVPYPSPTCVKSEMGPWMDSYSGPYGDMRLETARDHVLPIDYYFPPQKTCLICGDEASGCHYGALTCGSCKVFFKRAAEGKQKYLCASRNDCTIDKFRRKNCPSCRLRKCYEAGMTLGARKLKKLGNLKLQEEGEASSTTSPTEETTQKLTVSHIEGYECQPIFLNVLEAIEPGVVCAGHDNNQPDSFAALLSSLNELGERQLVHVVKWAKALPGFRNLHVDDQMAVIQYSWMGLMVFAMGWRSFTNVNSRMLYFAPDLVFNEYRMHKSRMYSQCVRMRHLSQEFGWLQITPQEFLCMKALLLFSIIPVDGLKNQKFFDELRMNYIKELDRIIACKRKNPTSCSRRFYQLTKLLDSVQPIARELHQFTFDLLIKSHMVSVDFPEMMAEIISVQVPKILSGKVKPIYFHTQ
Chain of Thyrotropin receptor (Homo sapiens) (P16473 whole entry, looked up): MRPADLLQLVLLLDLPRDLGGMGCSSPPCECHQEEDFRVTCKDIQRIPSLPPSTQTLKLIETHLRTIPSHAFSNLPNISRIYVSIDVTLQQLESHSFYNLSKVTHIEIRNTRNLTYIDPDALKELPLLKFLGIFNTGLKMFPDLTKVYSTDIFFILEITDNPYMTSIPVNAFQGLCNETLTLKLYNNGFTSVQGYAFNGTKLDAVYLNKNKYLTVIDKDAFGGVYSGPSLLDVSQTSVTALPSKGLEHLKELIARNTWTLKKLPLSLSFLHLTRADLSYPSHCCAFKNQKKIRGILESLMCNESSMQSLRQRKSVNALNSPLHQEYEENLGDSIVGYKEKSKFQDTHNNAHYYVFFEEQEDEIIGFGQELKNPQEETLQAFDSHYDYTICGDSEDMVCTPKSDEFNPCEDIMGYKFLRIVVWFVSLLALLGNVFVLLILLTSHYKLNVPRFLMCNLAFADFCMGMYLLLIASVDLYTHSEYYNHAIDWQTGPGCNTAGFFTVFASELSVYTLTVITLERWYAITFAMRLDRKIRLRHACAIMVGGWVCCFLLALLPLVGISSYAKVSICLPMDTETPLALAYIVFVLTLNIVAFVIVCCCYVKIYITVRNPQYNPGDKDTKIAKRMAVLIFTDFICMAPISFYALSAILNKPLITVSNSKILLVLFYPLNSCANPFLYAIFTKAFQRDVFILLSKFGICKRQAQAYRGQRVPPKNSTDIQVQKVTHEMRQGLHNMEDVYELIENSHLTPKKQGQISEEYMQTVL
Chain of Estrogen receptor beta (Homo sapiens) (Q92731 whole entry, looked up): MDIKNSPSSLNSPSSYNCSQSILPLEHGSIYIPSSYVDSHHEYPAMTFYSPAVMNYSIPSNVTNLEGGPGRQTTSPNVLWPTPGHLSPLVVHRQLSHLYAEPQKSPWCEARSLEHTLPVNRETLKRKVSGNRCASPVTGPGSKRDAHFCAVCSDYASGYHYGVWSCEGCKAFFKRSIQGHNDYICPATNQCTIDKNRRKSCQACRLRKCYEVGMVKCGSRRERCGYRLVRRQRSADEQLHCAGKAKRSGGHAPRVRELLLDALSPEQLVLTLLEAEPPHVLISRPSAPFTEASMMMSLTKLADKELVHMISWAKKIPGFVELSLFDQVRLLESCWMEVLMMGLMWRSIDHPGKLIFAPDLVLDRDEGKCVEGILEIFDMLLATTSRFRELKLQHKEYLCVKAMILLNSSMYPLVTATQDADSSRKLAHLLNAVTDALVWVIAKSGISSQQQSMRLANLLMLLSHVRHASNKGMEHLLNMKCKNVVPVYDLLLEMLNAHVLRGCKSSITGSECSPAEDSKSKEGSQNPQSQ
Chain of Estrogen receptor (Homo sapiens) (P03372 whole entry, looked up): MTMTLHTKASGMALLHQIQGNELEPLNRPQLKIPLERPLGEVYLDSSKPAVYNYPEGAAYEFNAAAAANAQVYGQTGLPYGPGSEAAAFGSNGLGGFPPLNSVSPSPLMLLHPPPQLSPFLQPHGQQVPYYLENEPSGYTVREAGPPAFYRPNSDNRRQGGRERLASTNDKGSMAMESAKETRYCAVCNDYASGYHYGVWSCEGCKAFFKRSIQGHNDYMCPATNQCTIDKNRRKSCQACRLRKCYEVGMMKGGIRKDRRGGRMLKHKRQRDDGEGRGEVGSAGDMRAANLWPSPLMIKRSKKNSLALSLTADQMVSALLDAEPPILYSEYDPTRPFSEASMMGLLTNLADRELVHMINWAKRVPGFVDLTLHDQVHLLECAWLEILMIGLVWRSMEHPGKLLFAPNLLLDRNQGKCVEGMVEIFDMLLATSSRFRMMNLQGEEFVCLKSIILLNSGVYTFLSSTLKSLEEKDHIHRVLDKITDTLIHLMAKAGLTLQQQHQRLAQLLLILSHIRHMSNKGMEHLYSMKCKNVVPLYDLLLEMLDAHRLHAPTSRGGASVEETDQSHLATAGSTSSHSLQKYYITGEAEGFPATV

CCCCC(CC)COC(=O)c1ccc(C(=O)OCC(CC)CCCC)cc1 (stereo not drawn)
not listed: [14] | [15] | [16] | [17] | [18] | [19] | [20]
inactive: all other assays above

NCCNCCNCCN
not listed: [3] | [9] | [11] | [12] | [17] | [18] | [19] | [20]
inactive: all other assays above

OCC(O)CS (stereo not drawn)
not listed: [9] | [16] | [20]
inactive: all other assays above

CC1(C)C(=O)N(Cl)C(=O)N1Cl
not listed: [3] | [9] | [12] | [14] | [17] | [18]
inactive: all other assays above

Cc1ccc(C(C)C)cc1
not listed: [9] | [11] | [14] | [16] | [17] | [18] | [20]
inactive: all other assays above

O=C(NCC1CCCCN1)c1cc(OCC(F)(F)F)ccc1OCC(F)(F)F (stereo not drawn)
not listed: [3] | [9] | [12] | [17] | [18] | [19] | [20]
inactive: all other assays above

CCCN(CCC)C(=O)SCC
not listed: [5] | [11] | [14] | [18]
inactive: all other assays above

C[Si](C)(C)N[Si](C)(C)C
not listed: [3] | [12] | [14] | [18]
inactive: all other assays above

CC(C)=CCC/C(C)=C/C=O
not listed: [3] | [5] | [11] | [12] | [14] | [16]
inactive: all other assays above
